Assay outcomes (PubChem BioAssay)
NOD2-RIPK2 inh = NOD2-RIPK2 binding disruptors in cells, primary screen, fluorescence, CHO cells, BLA complementation | Receptor-interacting serine/threonine-protein kinase 2 (Homo sapiens), O43353 | CCF4 ratio | inhibition, % at 4.98 µM | 360,000 tested, 0.38% active | AID 624267, 2012; in the data active means inhibition above about 21%;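 further: 0% = vehicle only and 100% = reference blocker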
Neddylation inh = inhibitors of cullin neddylation, primary screen, biochemical, TR-FRET, uHTS, NAE and Ubc12 | inhibition, % at 25 µM | 360,000 tested, 0.58% active | NEDD8-conjugating enzyme Ubc12 (Homo sapiens) + NEDD8-activating enzyme E1 regulatory …; in the data active means inhibition above about 36%
TLR9-MyD88 inh = inhibitors of TLR9-MyD88 association in cells, primary screen, cell-based, CHO, BLA complementation, fluorescence | 340,000 tested, 0.21% active | CCF4 FRET ratio | inhibition, % at 4.98 µM | Toll-like receptor 9 (Homo sapiens) + Myeloid differentiation primary response protein …;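 active means inhibition above the mean over all tested compounds plus 3 SD, cut at about 21% in these data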;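 further: 0% = DMSO only wells and 100% = clavulanate BLA inhibitor control wells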
TLR4 MyD88 comp = inhibitors of TLR4-MyD88 association in cells, primary screen, cell-based, HeLa CL3-4, BLA complementation, FRET ratio. Toll-like receptor 4 (Homo sapiens) + Myeloid differentiation primary response protein …. HeLa CL3-4 TLR4/MyD88 BLA complementation. inhibition, % at 8.4 µM. 200,000 tested, 0.18% active. AID 861, 2007; in the data active means inhibition above about 25%;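 further: 0% = vehicle and 100% = reference inhibitor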
GC-A act = GC-A stimulated cGMP production enhancers – HEK293 GC-A cells, cGMP TR-FRET, EC30 ANP, primary screen; Atrial natriuretic peptide receptor 1 (Homo sapiens), P16066; 0% at EC30 ANP, 100% saturating ANP; activation, % at 10 µM; 370,000 tested, 0.14% active; AID 1671463, 2021; in the data active means activation above about 40%
Target sequence (P16066 whole entry, looked up): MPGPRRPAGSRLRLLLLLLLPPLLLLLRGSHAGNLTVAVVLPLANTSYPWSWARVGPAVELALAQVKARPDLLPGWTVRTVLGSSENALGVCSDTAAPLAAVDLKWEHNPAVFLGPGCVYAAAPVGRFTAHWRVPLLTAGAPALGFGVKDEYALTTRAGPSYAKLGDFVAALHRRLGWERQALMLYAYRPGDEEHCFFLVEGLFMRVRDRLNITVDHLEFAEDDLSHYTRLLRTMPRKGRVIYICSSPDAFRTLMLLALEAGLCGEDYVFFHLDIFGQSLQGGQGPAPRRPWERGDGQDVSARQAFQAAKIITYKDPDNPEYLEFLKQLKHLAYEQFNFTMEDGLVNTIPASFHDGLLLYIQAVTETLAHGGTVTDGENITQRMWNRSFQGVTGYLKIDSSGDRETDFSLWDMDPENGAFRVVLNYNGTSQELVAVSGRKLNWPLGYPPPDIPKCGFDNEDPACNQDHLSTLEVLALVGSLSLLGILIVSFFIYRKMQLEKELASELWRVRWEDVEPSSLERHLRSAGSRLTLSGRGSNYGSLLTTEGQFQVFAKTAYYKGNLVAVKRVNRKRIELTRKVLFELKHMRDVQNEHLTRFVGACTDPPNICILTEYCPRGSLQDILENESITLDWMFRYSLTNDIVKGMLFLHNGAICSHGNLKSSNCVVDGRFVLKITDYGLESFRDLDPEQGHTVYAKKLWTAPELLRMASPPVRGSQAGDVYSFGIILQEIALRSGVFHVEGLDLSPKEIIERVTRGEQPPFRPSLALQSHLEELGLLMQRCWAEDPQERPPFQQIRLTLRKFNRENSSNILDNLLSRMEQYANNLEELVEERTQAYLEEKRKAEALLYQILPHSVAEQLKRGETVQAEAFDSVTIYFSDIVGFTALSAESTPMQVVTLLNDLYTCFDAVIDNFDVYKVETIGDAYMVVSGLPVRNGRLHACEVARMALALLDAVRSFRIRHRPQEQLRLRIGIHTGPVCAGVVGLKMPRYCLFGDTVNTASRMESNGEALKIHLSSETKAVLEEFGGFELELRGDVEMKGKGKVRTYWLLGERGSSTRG
GC-B act = human GC-B receptor activators, primary screen, HEK293 GC-B cells, cGMP TR-FRET, EC30 CNP. 0% at EC30 CNP, 100% saturating CNP. 370,000 tested, 0.11% active. Atrial natriuretic peptide receptor 2 (Homo sapiens), P20594. activation, % at 10 µM;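 active means activation at 10 µM reaching about 35% in either raw or pattern-adjusted values, limit read from the data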
Neddyl conf = blockade of NEDD8 conjugation to cullin – biochemical, TR-FRET, single concentration, confirmation. calls only at 25 µM. 1,800 tested, 13% active. TR-FRET cullin neddylation biochemical assay. shares compounds with Neddylation inh; in the data active means inhibition above about 40%;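 further: neddylation substrate is the cullin 1 ring ligase complex with SKP2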
* marks the source's active call; other numbers are inactive results; i = inactive; . = no result given; + = active, no number. The list is not random: actives were taken first. Their share in the collection is about 1.2%.

SMILES | NOD2-RIPK2 inh | Neddylation inh | TLR9-MyD88 inh | TLR4 MyD88 comp | GC-A act | GC-B act | Neddyl conf
COc1cccc2cc3c(nc12)C[C@@H]1CCCC(=O)N2CCC[C@@]12C3 | . | . | . | . | 0 | -16 | .
Nc1ncnc2c1ncn2[C@@H]1O[C@H](C(=O)NCCCN2CCCC2=O)[C@@H](O)[C@H]1O | -3 | 13 | . | . | 0 | 3 | .
Cc1c2c(=O)n(-c3nc4ccccc4s3)nc-2cc(O)n1Cc1ccccc1 | -12 | 41* | 2 | . | . | . | .
COc1cc(S(=O)(=O)Nc2ccc3c(c2)C(=O)N(C)C3=O)ccc1NC(C)=O | -5 | 26 | 13 | . | 3 | 3 | .
CCOc1ccccc1C1C(C#N)=C(N)Oc2cc(N)ccc21 (configuration not stated) | 2 | 47* | -3 | 1 | 10 | 4 | i
O=C(NCc1ccccc1)[C@H]1CCCN1 | . | . | . | . | -1 | -5 | .
O=S1(=O)c2ccc(Br)cc2OC[C@H](Cc2ccccc2)N1Cc1cn(CCC2OCCO2)nn1 | . | . | . | . | -1 | 7 | .
CCc1c(-c2cccc(OC)c2)ncn1CCc1ccccc1OC | . | . | . | . | -10 | -12 | .
O=C(CCc1ccccc1)Nc1nnc(-c2ccccn2)o1 | 2 | 42* | -1 | 3 | 1 | -5 | +
CCn1cc(C(=O)O)c(=O)c2cc(F)c(N3CCN(C(=O)Nc4ccccc4)CC3)cc21 | -1 | 53* | 1 | 4 | -1 | -1 | i
CC1CC(C)CN(CCCNC(=O)c2cc3c(=O)[nH]c4ccccc4c3n2C)C1 (configuration not stated) | -6 | 42* | -3 | 0 | 4 | -4 | i
Fc1ccccc1N1CCN(Cc2nc(-c3ccccc3)no2)CC1 | 1 | 7 | 3 | -9 | 3 | -4 | .
Cc1sc2nc(COC(=O)CNC(=O)c3ccccc3Cl)[nH]c(=O)c2c1C | . | . | . | . | 0 | -8 | .
CCOC(=O)Cn1nc(/C=C/c2ccccc2)ccc1=O | -8 | 43* | 1 | -6 | 3 | -4 | +
Cc1cccn2c(=O)c(C=NCc3ccccc3)c(NCCO)nc12 | -7 | 45* | -8 | -4 | 5 | -2 | +
Cc1ccc(NC(=O)c2cc(S(=O)(=O)N(C)C)ccc2N2CCCC2)cc1S(=O)(=O)N(C)C | -2 | 18 | -2 | . | 37 | 38* | .
Cc1ccc(-c2cc(C(=O)NC3CCCCC3)no2)cc1 | -4 | -2 | -3 | . | -1 | -1 | .
COc1ccc(-c2cccc(-c3nc4ccc(Cl)cn4c3NC3CCCCC3)c2)cc1 | -3 | -307 | 4 | . | 43* | 50* | .
CC(C)C(=O)N1CCN(c2ccc(NC(=O)c3ccc([N+](=O)[O-])o3)cc2)CC1 | 15 | -32 | 1 | 1 | -5 | -3 | .
CCOc1ccccc1N(C(=O)c1snc(C(N)=O)c1N)C(C(=O)NCCC(C)C)c1ccco1 (configuration not stated) | 3 | 44* | -12 | -19 | -13 | -16 | i
C/C(=N\NC(=O)c1cccc(S(=O)(=O)Nc2cccc(Cl)c2)c1)c1cccs1 | -8 | 44* | -1 | 3 | -8 | -6 | i
CN1CCN(CC(=O)Nc2cc(N(C)C)nc3ccccc23)CC1 | -7 | 40* | 5 | 13 | 20 | 0 | i
Cc1nc([N+](=O)[O-])c(Br)n1CC(=O)c1ccc2ccccc2c1 | 22* | -8 | -5 | 4 | . | . | .
COc1cccc(C(c2c(NC(=O)c3ccccc3)sc(C)c2C)N2CCN(C)CC2)c1 (configuration not stated) | 2 | 41* | -7 | 3 | -24 | -28 | i
Cc1cc(C=O)c(C)c2c1[nH]c1ccccc12 | -10 | 40* | -9 | . | -14 | -4 | i
SMILES | NOD2-RIPK2 inh | Neddylation inh | TLR9-MyD88 inh | TLR4 MyD88 comp | GC-A act | GC-B act | Neddyl conf
COc1ccc2oc(C(=O)OCC(=O)NC(=O)c3ccccc3)c(C)c2c1 | -2 | -64 | 13 | . | 1 | -3 | .
COc1ccc(/C=C/C(=O)Oc2ccc(C)c(C)c2)cc1OC | -3 | 9 | -5 | -4 | 1 | -5 | .
O=C(Nc1ccccc1)C1Cc2c(-c3ccc(Cl)cc3)ccnc2O1 (configuration not stated) | -1 | -6 | . | . | 1 | 5 | .
N#C/C(=C\c1cn(-c2ccccc2)nc1-c1ccccc1)S(=O)(=O)c1ccccc1 | 2 | . | 7 | -18 | 0 | -1 | .
Cc1c(Cl)cccc1N(CC(=O)NC(C)c1ccccc1)S(C)(=O)=O (configuration not stated) | -4 | 2 | -4 | . | -7 | -4 | .
Cn1c(=O)c2nc3ccccc3nc2n(C)c1=O | -2 | 14 | -1 | -22 | 4 | 1 | .
C[C@H]1[C@@H](OC(=O)Nc2ccc(Br)cc2)CC[C@@]23CCCN2C(=O)CCC[C@@H]13 | . | . | . | . | -9 | -14 | .
COc1cc(/C=C/C(=O)NCc2cccnc2)cc(OC)c1OC | -4 | 47* | 8 | -7 | 0 | 2 | i
Cc1ccc2nc(NCc3ccccc3)c(C=NCc3ccccc3)c(=O)n2c1 | 0 | 18 | 6 | -5 | 1 | 4 | .
Oc1ccc(Cl)cc1C=Nc1ccccc1Br | 0 | 5 | -6 | -4 | 5 | 0 | .
Cc1[nH]c2ccccc2c1CC(=O)Nc1ccc(N(C)c2cccnc2)c(-c2cccc(Cl)c2)c1 | . | . | . | . | -2 | -4 | .
Fc1ccc(C2CC(c3ccco3)=NN2c2ccccc2)cc1 (configuration not stated) | 1 | . | -2 | -6 | 7 | 1 | .
COC(=O)c1cc(-c2ccc(Oc3ccccc3)cc2)c(=O)n2c1CCC2 | . | . | . | . | 1 | -6 | .
Nc1c(C(=O)Nc2ccccc2)sc2nc3c(c(-c4ccco4)c12)CCCC3 | 9 | 33 | 13 | 19 | 6 | 4 | .
Cc1ccc(-c2cc(C(=O)OC3CCOC3=O)c3ccccc3n2)c(C)c1 (configuration not stated) | -5 | -26 | 0 | 2 | 10 | 3 | .
